# Data: ChEMBL document CHEMBL3433997, “St. Jude Leishmania screening dataset” (2016)
# Key:
# Assay type in all cases: functional
# [1] = biological target: Solute carrier family 2, facilitated glucose transporter member 1 (Homo sapiens) (UniProt P11166); assay: ST_JUDE_LEISH: Cytotoxicity at 2uM final concentration against transgenic Leishmania Mexicana promastigotes LmGLUT1 that are glucose transport deficient and complemented with the human glucose transporter GLUT1. Activity is measured by DNA content using SYBR green in vitro
# [2] = biological target: Hexose transporter 1 (Plasmodium falciparum) (UniProt O97467); assay: ST_JUDE_LEISH: Cytotoxicity at 2uM final concentration against transgenic Leishmania Mexicana promastigotes LmPfHT that are glucose transport deficient and complemented with the Plasmodium falciparum hexose transporter. Activity is measured by DNA content using SYBR green in vitro
# [3] = biological target: Glucose transporter (Leishmania mexicana) (UniProt O61059); assay: ST_JUDE_LEISH: Cytotoxicity at 2uM final concentration against transgenic Leishmania Mexicana promastigotes LmGT2 that are glucose transport deficient and complemented with the L. Mexicana glucose transporter 2. Activity is measured by DNA content using SYBR green in vitro
# Sequence of Solute carrier family 2, facilitated glucose transporter member 1 (Homo sapiens) (P11166 whole entry): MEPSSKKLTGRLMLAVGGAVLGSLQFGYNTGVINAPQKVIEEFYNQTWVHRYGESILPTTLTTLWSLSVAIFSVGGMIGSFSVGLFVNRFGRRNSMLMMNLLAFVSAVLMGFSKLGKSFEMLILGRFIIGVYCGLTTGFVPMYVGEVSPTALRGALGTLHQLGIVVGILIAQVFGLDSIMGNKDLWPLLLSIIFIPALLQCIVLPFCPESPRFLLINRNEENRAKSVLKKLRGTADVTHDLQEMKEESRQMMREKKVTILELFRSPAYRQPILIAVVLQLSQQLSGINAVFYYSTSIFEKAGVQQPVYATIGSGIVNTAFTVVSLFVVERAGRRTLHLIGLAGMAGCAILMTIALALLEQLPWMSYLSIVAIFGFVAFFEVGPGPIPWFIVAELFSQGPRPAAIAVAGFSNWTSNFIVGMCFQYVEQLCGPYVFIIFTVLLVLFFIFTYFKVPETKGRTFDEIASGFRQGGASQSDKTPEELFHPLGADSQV
Structure (SMILES),inhibition [1] [%],inhibition [2] [%],inhibition [3] [%]
O=C(/C=C/c1ccc([N+](=O)[O-])cc1)N1CCC(CCN2CCC(c3c[nH]c4ccccc34)CC2)CC1,2.33,3.09,2.47
CCCCc1cc(NCC)nc(Nc2ccc(F)cc2)n1,18.4,10.4,4.95
CC(C)(C)c1cc(C(=O)N2CCN(c3ncnc4ccsc34)CC2)n(Cc2ccccc2)n1,4.27,4.01,2.2
c1ccc(Oc2ccc(Nc3ccnc4ccc(-c5ccccn5)cc34)cc2)cc1,2.62,4.16,3.02
Cc1ccc2[nH]c(-c3ccccc3)cc(=NN=Cc3cccnc3)c2c1,1.16,0.03,-2.99
CC(C)CNC(=O)c1cncc(-c2ccc(CN(C)C3CCN(C)CC3)cc2)c1,4.89,5.48,1.87
CN(C)C(=S)N/N=C1/C(=O)Nc2ccc(OC(F)(F)F)cc21,1.94,1.64,0.75
Cc1c2ccc(N(C)c3ccnc(Nc4ccc5c(c4)nc(NC(C)C)n5C)n3)cc2nn1C,0.46,1.01,-1.42
COc1ccc(NC(=O)[C@H](CC(C)C)Nc2cc(C)nc(NCCOc3ccccc3)n2)cc1,1.07,2.71,-0.23
Oc1cccc(CCNCCCCCCNCCc2ccc(Cl)cc2)c1,2.27,2.44,2.3
O=C(CCc1c[nH]cn1)Nc1ccc(-c2ccc(-c3nc4cc(F)ccc4[nH]3)cc2)cc1,1.4,1.73,1.81
CN1CCCN(Cc2cccc(-c3cccc(NC(=O)c4ccc(Cl)cc4)c3)c2)CC1,5.97,4.21,3.68
CC(CN(C)C)C(=O)Nc1cccc(-c2ccc(-c3nc4ccccc4[nH]3)s2)c1 (centres undefined),9.63,9.45,3.78
